# Source: the supplement of paper PMC3334620
# In all, about 33,000 sequences were measured (“E-score (-0.5 to 0.5)”: median about -0.056, highest 2% from about 0.38 on). The sample as a whole holds a higher share of the highest values than the screen did.
# Target: Stb4 (UniProt P50104)
# Test: PBM E-score (8-mer binding enrichment) (E-score (-0.5 to 0.5)); higher = stronger / more preferred TF binding
# Conditions: protein concentration: 200 nM; construct: GST-DNA-binding domain
# Method: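 Universal 'all 10-mer' protein binding microarrays (Agilent AMADID 015681) probed with GST-tagged S. cerevisiae TFs (full-length or DBD) made by in vitro transcription/translation (PURExpress), about 100-200 nM. Bound TF was detected with fluorescent anti-GST. Each ungapped 8-mer (which stands for itself and its reverse complement) is scored by the PBM enrichment score (E-score), a modified Wilcoxon-Mann-Whitney statistic from -0.5 to +0.5, computed with the Universal PBM Analysis Suite. Scale: above 0.35 generally sequence-specific binding.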
# Chain of UniProt P50104 (P50104 whole entry): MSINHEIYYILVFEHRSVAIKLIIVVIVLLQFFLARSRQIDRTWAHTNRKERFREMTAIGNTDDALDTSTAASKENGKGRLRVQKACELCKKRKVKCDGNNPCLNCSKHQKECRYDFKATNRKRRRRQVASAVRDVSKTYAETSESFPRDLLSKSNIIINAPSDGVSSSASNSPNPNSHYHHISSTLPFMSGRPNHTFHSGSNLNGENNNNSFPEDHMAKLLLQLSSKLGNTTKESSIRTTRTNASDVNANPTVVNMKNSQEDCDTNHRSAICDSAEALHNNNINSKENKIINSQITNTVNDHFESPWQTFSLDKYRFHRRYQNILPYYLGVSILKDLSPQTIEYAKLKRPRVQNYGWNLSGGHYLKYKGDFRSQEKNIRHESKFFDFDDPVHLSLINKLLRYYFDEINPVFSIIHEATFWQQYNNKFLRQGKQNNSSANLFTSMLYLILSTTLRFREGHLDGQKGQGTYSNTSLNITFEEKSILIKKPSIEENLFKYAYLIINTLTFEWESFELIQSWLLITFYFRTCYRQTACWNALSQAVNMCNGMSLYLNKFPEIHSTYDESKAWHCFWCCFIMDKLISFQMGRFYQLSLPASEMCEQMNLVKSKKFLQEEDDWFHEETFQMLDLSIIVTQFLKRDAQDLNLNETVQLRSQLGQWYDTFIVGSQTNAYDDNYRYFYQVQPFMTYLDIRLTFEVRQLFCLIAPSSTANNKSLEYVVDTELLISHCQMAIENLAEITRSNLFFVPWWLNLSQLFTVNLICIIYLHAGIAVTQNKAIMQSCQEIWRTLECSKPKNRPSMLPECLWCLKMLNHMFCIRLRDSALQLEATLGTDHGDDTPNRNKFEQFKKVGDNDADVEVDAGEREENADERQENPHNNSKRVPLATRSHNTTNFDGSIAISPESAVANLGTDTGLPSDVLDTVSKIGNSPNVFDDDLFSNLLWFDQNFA
row,Sequence,PBM E-score
1,CCGCTTTA,0.138
2,CGGATAAG,0.41
3,GGGCATGA,-0.248
4,CCAAGTCC,-0.104
5,CCGACGCC,0.343
6,AATCGGGT,0.325
7,CAACCGAA,0.289
8,CGCCGAGC,0.39
9,AATCGGTA,0.205
10,GCGCCGCA,0.0423
11,CCGCCGAG,0.394
12,ACGGATCC,0.352
13,AATGCCGG,0.313
14,ATCTATCA,-0.0983
15,ACGAGCCA,-0.307
16,AACTCGCG,-0.00482
17,CGGATCAA,0.401
18,ACCGAGCA,0.374
19,AAGCTCGA,0.0225
20,CTAAAATC,-0.12
21,TGCACTAA,-0.112
22,AACCGTCT,0.00908
23,ATCGGCAA,0.366
24,TGGATAAA,0.027
25,GGTCGGCA,0.353

row,Sequence,PBM E-score
1,ACGAACAA,0.079
2,CTCGGTTA,0.44
3,ACCACCCT,-0.162
4,CGACCCTA,0.0884
5,AGTCGTAT,-0.147
6,ATTGGATA,-0.121
7,AAGGGGTC,-0.176
8,AATCTAAG,-0.107
9,ATGCGGAA,0.332
10,ACTTCGCA,-0.156
11,GGGAGACA,0.146
12,CTAACCGC,0.0169
13,CTTCGGAA,0.485
14,ATAAACCC,0.0851
15,AGCGGATA,0.386
16,GTAGTCAC,-0.16
17,CGGAACAA,0.444
18,CTACCCGA,0.464
19,CGTCCGAG,0.257
20,AGTTCCGA,0.474
21,TATTCCCA,0.0571
22,CCGGAATA,0.347
23,CGTCCCGC,0.248
24,ATCGGAGC,0.282
25,CCGGCAGA,0.286

row,Sequence,PBM E-score
1,ATCCGAAA,0.48
2,ACCATCCT,-0.249
3,ATTCGGGA,0.415
4,CATGGGCG,-0.0118
5,CCGGTTAA,0.334
6,AGATATGA,-0.0877
7,TGCGAAAA,-0.0153
8,GACGTTGC,-0.00479
9,TTCCGGAA,0.46
10,AGCCGGAT,0.396
11,AACGATAT,-0.0769
12,AATCAATC,0.055
13,ATTCCGAG,0.472
14,CCGAGGGA,0.386
15,AATCCGTG,0.172
16,ATTCCGTA,0.265
17,ACTTTCGC,-0.239
18,CATTCGGC,0.409
19,ATCGGACG,0.289
20,GGTGCCGA,0.402
21,ATTCATCC,0.202
22,TCAGGGCA,-0.18
23,TATCAAGA,-0.216
24,AGAGCCGA,0.39
25,CCCTAAGG,-0.232

row,Sequence,PBM E-score
1,CCCATTAC,-0.104
2,CATTCGGG,0.343
3,CACGGACC,0.114
4,CCACAGAA,-0.0915
5,CGGAAAGC,0.386
6,TCGGGAGA,0.391
7,AATACCAT,-0.115
8,AATAACTC,-0.0405
9,AGAGTGTA,-0.094
10,CCCGAGAA,0.44
11,CTTTCGGA,0.432
12,GTCGTGAA,-0.19
13,GCGGATCC,0.301
14,AATTTCGC,0.123
15,AGACCTTG,-0.312
16,CGGATCCA,0.36
17,TGCGAGAA,-0.132
18,CATATCCC,0.0584
19,CGGATCGA,0.404
20,ACTGAGTC,-0.0516
21,ACCTCGCC,-0.0213
22,CGGTCGGC,0.318
23,CATTCGTA,-0.194
24,AGGATCAC,-0.249
25,CCGAAGAA,0.402

row,Sequence,PBM E-score
1,GTACGCCA,-0.109
2,GGAGAGAA,0.0164
3,CGGCTAAA,0.388
4,AGGCGAAT,-0.189
5,CCTCCGGA,0.307
6,CGGGATAG,0.191
7,ACGATCCA,-0.0732
8,CCCGGAGC,0.32
9,GTCGGTTA,0.343
10,GGATCCGA,0.459
11,CGGATGGC,0.347
12,AGTTACTA,-0.103
13,AACTTCCT,-0.0245
14,GCGGTGCA,-0.283
15,ACGCTCGA,-0.198
16,GAAATAGC,0.0755
17,AATCTACA,-0.0631
18,GCATGAAA,-0.101
19,CCTCGGTA,0.38
20,CGCTTCCC,0.188
21,TTAGACAA,-0.0136
22,ATCACGAC,-0.123
23,CACCCCAC,0.0245
24,ACTTGACA,-0.05
25,ACCGGATC,0.353

row,Sequence,PBM E-score
1,ACTCTCGC,-0.0541
2,CGCGAGCC,0.143
3,CTTCTTGC,-0.0322
4,GCCGAGCA,0.357
5,CAAAGCAA,-0.0355
6,AAGCCAAA,-0.0671
7,ATATAGCA,-0.202
8,ACCGAAGG,0.243
9,CGGATGTA,0.443
10,CGGTCCGA,0.449
11,AAGGATAG,0.00922
12,GCCCGGTA,0.263
13,ACAGACCT,0.00106
14,AGGATCCC,0.0362
15,CTCCGAAA,0.357
16,CCAGACTA,-0.229
17,GTCGGAAA,0.453
18,CCTATCCC,0.176
19,CATTTCCA,-0.196
20,AATCCGCC,0.218
21,ATGCAGAG,-0.146
22,TAATCCCA,-0.0875
23,ACACCCGA,0.445
24,ATCCGAGA,0.471
25,CGGTCTGC,-0.0321

row,Sequence,PBM E-score
1,CTGCTAAC,-0.0715
2,CCGAGATC,0.435
3,CACCCGGA,0.358
4,CAGCTCGG,0.392
5,ATCGGAGG,0.199
6,TGGCCGAA,0.251
7,TCGAGAAA,-0.141
8,CTCCCCGA,0.282
9,GCCCGGAA,0.423
10,CGATCCCG,0.342
11,ATGGATAC,0.0478
12,ACCCGAAA,0.435
13,GAATCCTA,0.00817
14,CGCATCCC,-0.0101
15,TCGGCAGA,0.41
16,GGGTCCGA,0.344
17,ACGGGAGA,0.12
18,ACCGGCAA,0.229
19,CCCGGAGG,0.206
20,CAGCCGAG,0.409
21,ACGGATCG,0.315
22,CCGTTCCG,0.431
23,AGCATTCA,-0.0667
